Values without a mark were called inactive. Activity calls are given as the source filed them.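 The calls were made as follows: active = growth inhibition above 50% at the single 2 µM test dose, taken to imply half-maximal potency below 2 µM; inactive = the rest.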
experiment: antimalarial activity against Dd2 strain (AID 2302);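 also: 0% = DMSO untreated growth and 100% = chloroquine plus artemisinin killed control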; settings: P. falciparum Dd2 in RBCs, LDH growth readout, 72 h; at 2 µM; hits give high values

Row | Structure (SMILES) | growth inhibition
1 | Cc1cc(-c2cccc(CNCCc3ccc(Cl)cc3)c2)cnc1N | 3%
2 | CCCCCCN1CCN(Cc2cccc(NC(=O)c3cccc(OCC)c3)c2)CC1 | 48%
3 | CCOc1ccc(Br)cc1/C=C/C(=O)Nc1ccc2c(c1)CN(C)CCC2 | 37%
4 | O=C(CN1CCN(C(=O)c2ccco2)CC1)Nc1ccc(Br)cc1Cl | 79% (active)
5 | FC(F)(F)c1ccc2nc(-c3ccc(-c4ccc(CNCC5CCCO5)cc4)cc3)[nH]c2c1 (configuration not stated) | 100% (active)
6 | CC[C@H](NC(=O)c1ccc(NC(=O)OC(C)(C)C)cc1)C(=O)N[C@@H](CO)C(=O)NCCCCc1ccccc1 | 94% (active)
7 | Cc1cccc(C(=O)Nc2ccnc(N3CCC(N(C)Cc4cccc(O)c4)CC3)c2)c1 | 41%
8 | CCCSc1nc2c(c(=O)n1CCc1ccccc1)C1(CCCC1)Cc1ccccc1-2 | 53% (active)
9 | COc1ccc2c(NN=Cc3cccnc3)ccnc2c1 | 26%
10 | Cc1cc(N[C@@H](CC(C)C)C(=O)NCc2cccc(F)c2)nc(NCC2CCCCC2)n1 | 70% (active)
11 | CN1CCCN(Cc2ccc(-c3ccc(NC(=O)c4ccc(C#N)cc4)cc3)cc2)CC1 | 28%
12 | O=C(N[C@@H](CC1CCCCC1)C(=O)NCCN1CCCC1)c1ccc(O)c(-c2ccc(Cl)c(Cl)c2)c1 | 99% (active)
13 | NC(N)=Nc1nc(-c2ccc(NC(=O)Nc3cccc(-c4csc(N=C(N)N)n4)c3)cc2)cs1 | 80% (active)
14 | CC(C)COc1ccc(Cl)cc1Cc1ccc(-c2nc3c(cnc4ccccc43)[nH]2)o1 | 26%
15 | CC1(C)N=C(N)N=C(N)N1OCc1cc(Cl)c(Cl)cc1CON1C(N)=NC(N)=NC1(C)C | 100% (active)
16 | CN(C)CCNCc1cccc(-c2cccc(-c3nc4ccccc4[nH]3)c2)c1 | 63% (active)
17 | CCn1ccc2c(N3CCCS3(=O)=O)cc(C(=O)N[C@@H](Cc3ccccc3)[C@H](O)CNC3CCCCC3)cc21 | 98% (active)
18 | CCCCCCN1CCN(Cc2cccc(NC(=O)c3cc4ccccc4s3)c2)CC1 | 68% (active)
19 | N#Cc1ccc2c(c1)CCN(CCC1CCC(NC(=O)c3cc4cccc([N+](=O)[O-])c4[nH]3)CC1)C2 (configuration not stated) | 28%

Row | Structure (SMILES) | growth inhibition
20 | O=C(Cn1c(CCc2cccc(F)c2F)cc(=O)c2cccnc21)N(CCCn1ccnc1)Cc1ccc(-c2ccc(C(F)(F)F)cc2)cc1 | 47%
21 | O=C(Nc1cccc(OCCN2CCCC2)c1)Nc1ccc(Cl)c(Cl)c1 | 22%
22 | Cc1ccc(Nc2nc(C)cc(Nc3cccc(NS(C)(=O)=O)c3)n2)cc1 | 8%
23 | Cc1cccc2c3c([nH]c12)C1(CCN(Cc2ccccc2)CC1)NC(C(=O)NCc1ccccc1)C3 (configuration not stated) | 8%
24 | OCCn1c(CNCCCNc2nc3ccccc3[nH]2)cc2c(Cl)cc(Cl)cc21 | 0%
25 | CCOc1ccc2c(NN=Cc3cccc([N+](=O)[O-])c3)cc(C)nc2c1 | 97% (active)
26 | CCN(CC)CCN(CCCc1ccc(-c2ccc(C(F)(F)F)cc2)cc1)C(=O)Cn1c(CCc2cccc(F)c2F)nc(=O)c2c1CCC2 | 27%
27 | Cc1cc(C(=O)Nc2nc(-c3ccccn3)nc3ccsc23)no1 | 90% (active)
28 | CCCN(CCC)CCCNc1ccc(C(=O)Nc2ccc(C)c(F)c2)cc1[N+](=O)[O-] | 94% (active)
29 | CCN(CC)CCN(Cc1ccc(-c2ccc(C(F)(F)F)cc2)cc1)C(=O)Cn1cc(CCCc2cccc(F)c2F)c(=O)c2ccccc21 | 20%
30 | O=C(Cc1ccc(NC(=O)c2ccc(O)c(-c3ccc(Cl)c(Cl)c3)c2)cc1)NCCc1ccc(Cl)c(Cl)c1 | 88% (active)
31 | C=CCO[C@@H]1O[C@H](COC(c2ccccc2)(c2ccccc2)c2ccccc2)[C@@H](OC(C)=O)[C@H](OC(C)=O)[C@H]1NC(C)=O | 66% (active)
32 | CCOc1cc(NCCSCc2nc[nH]c2C)nc2ccccc12 | 10%
33 | Cc1cc(C(=O)Nc2ccc(-c3nc4ccccc4[nH]3)cc2)ccc1[N+](=O)[O-] | 47%
34 | Cc1ccc(C)c2sc(N(CCCn3ccnc3)C(=O)C=Cc3cccs3)nc12 | 93% (active)
35 | COc1cc(C=Cc2ccc3ccccc3n2)cc(Br)c1OCC(=O)N(C)C | 87% (active)
36 | O=C(Nc1ccc(N2CCCCC2)c(Cl)c1)c1ccc(Br)o1 | 94% (active)
37 | Cn1cnc(CCNC(=O)c2cccc(-c3cccc(-c4nc5ccc(C(F)(F)F)cc5[nH]4)c3)c2)c1 | 45%

— PubChem BioAssay
